# G9a inh: inhibitors of human histone lysine methyltransferase G9a; Potency, µM (titrated, usually from 102 µM), inactives show top-dose activity, negative = inhibition, most hits filed as inhibitors; Q96KQ7; G9a H3K9 monomethylation, AlphaScreen, 2 h; actives 8.8% (n = 350,000); further: potency means the concentration at half of the fitted maximal effect; on the % scale 0 is the no-effect control and ±100 the full control effect; nearly all actives have a fitted effect of over 75% in size
#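 Chemiluminescent proximity detection of H3K9 monomethylation, read after 10 min bead incubation in the dark. Reaction: 20 nM G9a, 500 nM biotin-H3K9 peptide, 20 uM SAM cofactor, 2 h, room temperature, following 15 min enzyme-compound preincubation.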
# BAZ2B inh: BAZ2B (human) inhibition. Potency, µM (series often up to 114 µM), for inactives: at the top dose activity change, negative = inhibition, most hits filed as inhibitors. AID 504333. AlphaScreen BAZ2B-H3K14Ac peptide displacement. Q9UIF8. actives 4.4% (n = 360,000); further: potency means the concentration at half of the fitted maximal effect; on the % scale 0 is the no-effect control and ±100 the full control effect; nearly all actives have a fitted effect of over 60% in size
#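 Protein-peptide AlphaScreen: BAZ2B 50 nM, b-H3K14Ac 50 nM, 1x PBS pH 7.4 + 0.01% Tween-20. Preincubation 30 min RT; cpd 30 min RT (top 110 uM); beads 20 min RT, light-protected.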
# HP1b binding inh: HP1-beta chromodomain-methylated histone interaction inhibition; actives 0.56% (n = 390,000); Potency, µM (series often up to 114 µM), for the others: at the top dose activity change, negative = inhibition, actives largely listed as inhibitors; AlphaScreen HP1-beta / biotin-H3K9me3 peptide binding; P83916; further: potency means the concentration at half of the fitted maximal effect; nearly all actives have a fitted effect of over 70% in size
#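 AlphaScreen: HP1-beta (50 nM) preformed 30 min with biotin-H3(1-18)K9me3 peptide (50 nM) in PBS pH 7.4, 0.01% Tween-20. Compound added for 30 min at RT, then streptavidin donor/nickel chelate acceptor beads (10 ug/mL) for 30 min.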
# PI5P4Ka inh: blocks human PI5P4K alpha kinase activity | actives 1.2% (n = 330,000) | P48426 | max response, % | PI5P4Kalpha enzyme, ADP-Glo luminescence, 60 min; hits give low values; active means max response of -50% or lower; inconclusive means between -30% and -50%; inactive means -30% or higher; further: value at the top dose of about 77 µM; on the % scale 0 is the no-effect control and ±100 the full control effect
#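 Human PI5P4Kalpha with substrate in 0.038 M HEPES pH 7.4, 0.28 mM EGTA, 0.1% CHAPS, 5% DMSO; reaction started with 5 microM ATP (final), 60 min at room temperature. ADP formed read by ADP-Glo luminescence.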
# JMJD2A Tudor: inhibitors of human JMJD2A Tudor domain. O75164. AlphaScreen JMJD2A-Tudor / H3K4me3 peptide binding. Potency, µM (series often up to 114 µM), inactives show at the top dose activity change, negative = inhibition, most hits filed as inhibitors. actives 4.4% (n = 390,000); further: potency means the concentration at half of the fitted maximal effect; on the % scale 0 is the no-effect control and ±100 the full control effect; nearly all actives have a fitted effect of over 50% in size
# L3MBTL1 inh: blocks human L3MBTL1 | Q9Y468 | AlphaScreen L3MBTL1–H3K9me1 peptide binding | Potency, µM (titrated, usually from 57.1 µM), for the others: at the highest dose activity, negative = inhibition, hits mostly inhibitors | actives 0.66% (n = 230,000) | AID 485360; further: potency means the concentration at half of the fitted maximal effect; on the % scale 0 is the no-effect control and ±100 the full control effect; nearly all actives have a fitted effect of over 60% in size
#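 L3MBTL1 (50 nM) pre-complexed 30 min with biotinylated H3(1-15)K9me1 peptide (75 nM), then compounds added for 30 min at room temperature; AlphaScreen streptavidin donor/nickel chelate acceptor beads (10 ug/mL final) read after 30 min dark incubation.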
# Active calls of the source: *; u = inconclusive; x = no result given; [ ] = remark or other dose. Rows were chosen to be rich in hits. Some 11% of all compounds tested hit in one or more screens of this group. Unless noted, the call rests on the fitted dose curve; in most records, active means well fitted inhibition curve with a large enough effect; inconclusive means small, poorly fitted or top-dose-only effect; inactive means no such curve, though single readings can be large or run the other way.
SMILES,G9a inh,BAZ2B inh,HP1b binding inh,PI5P4Ka inh,JMJD2A Tudor,L3MBTL1 inh
Cc1noc(C)c1C(=O)N1CCC2(CC1)CN(c1ccccc1)C2,1%[12.7 µM],x,x,x,x,x
CCCN(CCO)Cc1cccc(Br)c1,u,50µM*,u,x,4.5µM*,7%
CCS(=O)(=O)N1CCc2cc(C(=O)Nc3cc(OC)c(Cl)cc3OC)ccc21,-44%[59 µM],u,27%,x,u,x
CC(=O)CCc1ccc(OCC(O)CNC2CCCc3ccccc32)cc1 (configuration not stated),u,u,-42%,2,3.5µM*,10%
O=C(c1cnn2c(C(F)F)cc(C3CC3)nc12)N1CCCC1,-6%,8%,22%,x,-6%,x
CC1=NN(c2nc3ccccc3[nH]2)C(=O)/C1=C/N(C)C,34%[59 µM],22µM*,48%,-23,56µM*,x
CC1=NN(c2ccc([N+](=O)[O-])cc2)C(=O)/C1=C\N(C)C,10µM*,u,-4%,u,-22%,-7%
CCc1ccc(/C=C2/SC(=S)N(CCCC(=O)Nc3ccccc3C(=O)O)C2=O)cc1,u,-27%,-8%,-27,50µM*,x
COc1cccc(CNc2sc3c(c2C(=O)Nc2ccc(OC)cc2OC)CCC3)c1,13µM*,-18%,u,x,u,x
CN(C)S(=O)(=O)c1cccc(-c2csc(N/N=C/c3ccco3)n2)c1,-15%[12.7 µM],35µM*,u,u,u,-26%
CCCc1cc(=O)[nH]c(SCc2nc(-c3ccc(C)cc3)no2)n1,10%[59 µM],9%,18%[57 µM],x,-25%,x
COc1cnc(-c2ccccn2)nc1Oc1ccc(Cl)cc1,x,32µM*,13%,x,-31%,u
COc1ccccc1C(=O)Nc1ccccc1OCc1cc(=O)n2ccccc2n1,3%[59 µM],6%,28%[57 µM],x,-2%,x
COc1cccc(C(=O)NC(=S)Nc2ccc(Cl)c(C(=O)O)c2)c1,u,u,-14%,-20,-20%,x
O=C(CSc1oc(-c2ccc(F)cc2)nc1S(=O)(=O)c1ccccc1)NC1CCCCC1,-14%[59 µM],3%,18%,x,-16%,x
CCn1c(C)cc(/C=C2\SC(=O)N(CC(=O)Nc3ccc(C)c(C)c3)C2=O)c1C,18%,0%[57.1 µM],32%,-6,-6%[57.1 µM],0%
COc1ccc(C2c3c(n(C)c4ccccc34)C(=O)N2CC(=O)Nc2ccccc2Cl)cc1 (configuration not stated),-33%[59 µM],-10%,19%,x,-32%,x
CCCn1c(=S)[nH]c2cc(OC)c(OC)cc2c1=O,-40%[59 µM],0%,23%,x,-14%,x
CC(=O)c1ccc(N2CCN(C(=O)C3CCN(S(=O)(=O)c4ccc(Br)s4)CC3)CC2)cc1,2%[59 µM],-1%,33%,x,-8%,x
CC(C)(C)c1ccc(CN2N=Nc3ccccc3S2(=O)=O)cc1,-24%[0.0925 µM],-11%,-11%,-28,-12%,10%
NC(=S)N/N=C\c1c2ccccc2cc2ccccc12,7.1µM*,-37%,0%,-6,-35%,-2%
COc1ccc(CCC(=O)N2CCN(c3ccc(OC)cc3)CC2)cc1,u,u,-5%,10,-35%,x
COCCn1c(SC2CCCCC2=O)nnc1-c1ccncc1 (configuration not stated),-13%,-7%,-12%,-4,u,3%
COc1ccc(CNC(=O)C2CCN(C(=O)c3ccc(-n4ccc5ccccc54)s3)CC2)cc1,-3%[59 µM],-2%,6%,x,-15%,x
CCCCn1c(N)c(N(CCC(C)C)C(=O)c2ccc([N+](=O)[O-])s2)c(=O)[nH]c1=O,79µM*,6%,-5%,-14,-21%,-3%
SMILES,G9a inh,BAZ2B inh,HP1b binding inh,PI5P4Ka inh,JMJD2A Tudor,L3MBTL1 inh
COc1cc(-c2nnc(SCc3cc(=O)oc4cc(O)c(O)cc34)o2)cc(OC)c1OC,4.5µM*,7.9µM*,-45%,x,u,x
S=c1[nH]nc(COc2ccccc2)n1/N=C/c1ccc(Br)cc1,20µM*,-6%,5%,-3,-21%,x
O=C1CCCC2=C1C1(CCCC1)N=C(Nc1nc3cc(Br)ccc3o1)N2,x,x,x,x,-23%,x
COc1ccc(C(=O)Nc2ccccc2C(=O)NC(C)C)cc1OC,6%[59 µM],0%,4%,-18,50µM*,x
O=C(CN1CCN(c2ccccc2)CC1)N1CCc2[nH]c3ccccc3c2C1,u,50µM*,-1%,0,u,-22%
CCOc1ccc(C(=O)NCC(c2ccc(Cl)cc2)N2CCCCC2)cc1 (configuration not stated),-1%[59 µM],-19%,39%,x,-18%,x
COc1ccc(OC)c(CCNC(=O)CCn2c(=O)c3cccn3c3cccnc32)c1,-7%[59 µM],-10%,-2%,x,-22%,x
O=c1c2ccccc2[nH]c(=S)n1CCN1CCCC1,18µM*,-13%,13%,-1,-28%,-8%
Cc1ccc(NC(=O)Cn2c(=O)n(CCCCC(=O)NCc3ccc4c(c3)OCO4)c(=O)c3ccccc32)cc1,-11%[59 µM],-14%,36%,x,-7%,x
COc1ccccc1CN1CN(S(=O)(=O)c2ccccc2)c2nc3ccccc3nc21,32µM*,-6%,-7%,1,-9%[11.4 µM],-11%
COc1ccc(C)cc1NC(=O)C1CCN(S(=O)(=O)c2ccc3c(c2)CCCN3C(C)=O)CC1,0%[59 µM],-9%,21%[57 µM],x,-10%,x
Cc1cc(N2CCOCC2)nc2ccc(NC(=S)NC(C)C)cc12,71µM*,-11%,27%,0,-1%,x
S=c1[nH]ncc2ccccc12,45µM*,7%,25%,x,50µM*,-5%
COc1ccc(C(=O)Nc2sc3c(c2C#N)CCN(C(C)=O)C3)cc1,50µM*,x,32%,0,-7%,x
O=Cc1cc(Cl)ccc1OCCN1CCC(Cc2ccccc2)CC1,25µM*,u,u,-5,20µM*,2%
CCOc1ccc(-c2nnc(SCC(=O)c3ccc(Br)cc3)n2-c2ccccc2)cc1,u,-24%,33%,x,-4%,x
O=S(=O)(Nc1ccc(N2CCCCC2)cc1)c1ccc(F)cc1F,45µM*,u,-35%,-3,u,-9%
COC(=O)C(NNc1ccc(F)cc1)(NC(=O)c1ccccc1)C(F)(F)F (configuration not stated),25µM*,-4%,24%,-2,-17%,-3%
Cc1ccc(CN(Cc2ccco2)c2cnc(S(C)(=O)=O)nc2C(=O)Nc2ccc(Br)cc2)o1,-4%[59 µM],u,21%,x,-20%,x
O=C(CCn1nnc2ccccc21)N1CCC(O)(c2cccc(F)c2)CC1,8%,-2%,-11%,-15,50µM*,-2%
O=C(CCn1c(=O)c2ccccc2n(Cc2cccc(Cl)c2)c1=O)NCCc1ccccc1,1%[59 µM],-4%,16%,x,-16%,x
COc1cccc(/C=N/n2c(COc3ccccc3)n[nH]c2=S)c1,1.8µM*,u,u,-13,79µM*,x
CSc1ncc(C(=O)Nc2cccc(C)c2C)c(-c2ccccc2)n1,-8%[59 µM],-27%,4%,x,-12%,x
